# Most compounds without a hit are left out; they make up all but 0.52% or so of the library.
# Sa growth 42C: inhibitors of Staphylococcus aureus growth at 42 °C | S. aureus RN4220 growth, OD600, 20 h; hits give low values | relative growth, % (no concentration beside the values) | hit rate 0.53% among 170,000 | AID 720641;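 active = relative growth at most 50% at the other temperature and 20+ points below 30 °C, or under 10% at both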
# Sa helicase inh: blocks Staphylococcus aureus DNA helicase; purified S. aureus helicase, fluorescence unwinding assay; inhibition, % (no concentration beside the values); hit rate 0.05% among 120,000; AID 485395; in the data active = inhibition above about 25%, passing the limit was not always enough;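 note: 0% = mean of negative control wells and 100% = mean of positive control wells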
# Active calls of the source: *; / = no result given; ! = repeats disagree.
SMILES,Sa growth 42C,Sa helicase inh
N#CC(C#N)=NNc1ccccc1,0.0*,0
c1ccc(Cn2ccnc2)cc1,84,/
N#CC(C#N)=C(C#N)c1ccc(Nc2ccccc2)cc1,85,-2
CCN(CC)P1(=O)OC(c2ccc(F)cc2)=Nc2c1c(C)nn2-c1ccccc1 (configuration not stated),100,-15
CC(=O)[O][Hg][c]1ccccc1,-0.7*,/
CCN(CC)P(=S)(c1nc2ccccc2n1CC)N(CC)CC,83,-9
CCn1nc(-c2ccccc2)nc2c(=O)n(C)c(=O)nc1-2,0.3*,-133
Cn1c(O)c(/C=N/C(N)=S)c(=O)n(C)c1=O,85,-142
C1=C(c2ccccc2)CCN(Cc2nnc(-c3ccco3)o2)C1,113,-3
CCN(CC)P(=S)(N(CC)CC)N(CC)CC,107,7
O=c1c2ccccc2ncn1CN1CC=C(c2ccccc2)CC1,81,4
CC(=O)N1CCCCC1c1cccnc1.O=[N+]([O-])O.[Ag] (configuration not stated),5.0*,6
Clc1ccc(CON=C(Cn2ccnc2)c2ccc(Cl)cc2Cl)c(Cl)c1,0.0*,/
CCCCCCCCCCCCCCCC[n+]1ccccc1,-0.8*,/
CN(N)P(=S)(c1ccccc1)N(C)N,91,-2
O=C(COc1cccc(Oc2ccccc2)c1)N1CCN(Cc2ccccc2)CC1,112,-12
Clc1ccc(COC(Cn2ccnc2)c2ccc(Cl)cc2Cl)c(Cl)c1 (configuration not stated),0.0*!,/
O=C(O)c1ccccc1C(=O)Nc1cccc2ccccc12,/,8
Clc1ccc(COC(Cn2ccnc2)c2ccc(Cl)cc2Cl)cc1 (configuration not stated),-0.6*,/
O=c1cc(CCl)nc2nc[nH]n12,94,12
C1=C(c2c[nH]c3ccccc23)CCN(Cc2ccccc2)C1,-0.9*,7
N#CC(C#N)=NNc1ccc(-n2ccc(C(F)(F)F)n2)cc1,-0.4*,-10
CCCCCCCCCCNCCC (tested in a mixture with another compound),87,/
Cc1ccc(C(=O)CBr)cc1C,94,-9
Cc1ccc(/C=C2\CC3C4CC=C5CC(O)CCC5(C)C4CCC3(C)C2O)o1 (configuration not stated),110,32
SMILES,Sa growth 42C,Sa helicase inh
COC(=O)C1=C(C)OC(N)=C(C#N)C12C(=O)Nc1ccc(C)cc12 (configuration not stated),62,-1
CN(C)CCC(=O)c1ccccc1,66,1
Clc1ccc(CSC(Cn2ccnc2)c2ccc(Cl)cc2Cl)cc1 (configuration not stated),-0.3*,/
CN(C)C(=O)C(OC(=O)c1cn(C)c2ccccc12)c1ccccc1 (configuration not stated),85,18
FC(F)(F)C1=NC(C(F)(F)F)=NP(N2CCCCC2)(N2CCCCC2)=N1,99,-6
O=C1C=CC[C@H]2[C@@H]3CCCN4CCC[C@H](CN12)[C@H]34,86,-3
O=c1c2ccccc2nc(-c2ccccc2)n1-c1ccccc1,107,15
C[CH2][Hg][S]c1ccccc1C(=O)O,-0.5*,/
CN1CC=C(c2c[nH]c3ccccc23)CC1,80,-5
CCn1nc(-c2cccnc2)nc2c(=O)n(C)c(=O)nc1-2,-0.2*,-20
CC(C)(C)C1(O)CC2OC(=O)CC23C(=O)OC2OC(=O)C(O)C231 (configuration not stated),93,15
O=S(=O)(c1ccc(Cl)cc1)N1CCCCC1c1cccnc1 (configuration not stated),81,3
C=CCNC(=O)c1c(N)n(Cc2ccc(OC)cc2)c2nc3ccccc3nc12,96,3
CN(C)[C@@H]1C(=O)C(C(N)=O)=C(O)[C@@]2(O)C(=O)C3=C(O)c4c(O)cccc4[C@@](C)(O)[C@H]3[C@H](O)[C@@H]12,-0.6*,/
CCN(CC)C(=O)c1ccc(NC(=O)Cn2nc(-c3ccccc3)c3ccccc3c2=O)cc1,98,2
CCOC(=O)c1c(C)n(Cc2ccccc2)c2ccc(O)cc12,100,4
Cc1cccc(N2CCN(CC#N)CC2)c1,105,/

# Screening results from PubChem BioAssay.
